Measured values as given in PubChem BioAssay AID651815 (National Center for Advancing Translational Sciences (NCATS), 2012).
In all, about 2,100 compounds went through this assay and about 1,100 (52%) were called active. Roughly 29% stayed inconclusive and do not appear here. So high a share suggests a set chosen from earlier hits. The list shows a part of the results. A number with no mark means an inactive call. The call rests on the fitted dose curve; in most records, active means well fitted inhibition curve with a large enough effect; inconclusive means small, poorly fitted or top-dose-only effect; inactive means no such curve, though single readings can be large or run the other way.

These compounds were tested against DNA dC->dU-editing enzyme APOBEC-3F (Homo sapiens) (UniProt Q8IUX4) (assay: qHTS for inhibitors of Vif-A3F interactions: Cherry picks counterscreen). Settings: HeLa A3F-eYFP/Vif cells, eYFP fluorescence, 24 h; series mostly up to 46.1 µM; activity, negative = inhibitor: at the top concentration.
DNA dC->dU-editing enzyme APOBEC-3F (Homo sapiens), sequence (Q8IUX4 whole entry, looked up): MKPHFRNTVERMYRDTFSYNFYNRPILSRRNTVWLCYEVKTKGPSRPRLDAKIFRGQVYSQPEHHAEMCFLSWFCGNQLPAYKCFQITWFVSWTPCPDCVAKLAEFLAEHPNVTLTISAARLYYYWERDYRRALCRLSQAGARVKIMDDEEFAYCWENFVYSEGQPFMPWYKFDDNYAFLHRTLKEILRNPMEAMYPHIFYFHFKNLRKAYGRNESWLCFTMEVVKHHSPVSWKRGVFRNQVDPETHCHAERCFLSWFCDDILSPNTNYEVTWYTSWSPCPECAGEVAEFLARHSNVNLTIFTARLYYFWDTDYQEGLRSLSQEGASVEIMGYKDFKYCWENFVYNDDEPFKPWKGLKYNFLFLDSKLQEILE
In short: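 Rescue of Vif-driven A3F-eYFP degradation read as cellular eYFP fluorescence after 24 h compound exposure (several concentrations) in stable HeLa cells; MG132 (2 mM stock) as positive control.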
Further: nearly all actives have a fitted effect of over 65% in size.
On the % scale 0 is the no-effect control and ±100 the full control effect; potency means the concentration at half of the fitted maximal effect.

Row | Compound | Potency | activity, negative = inhibitor
1 | CC1(C(=O)NCc2ccco2)Cc2c(-c3cccc(C(N)=O)c3)ccnc2O1 (centres undefined) | 14 µM (active) | 
2 | CCC(=C/c1sc2ccc3ccccc3c2[n+]1C)/C=C1\Sc2ccc3ccccc3c2N1C |  | -5.46%
3 | Nc1c(C(=O)Nc2nccs2)sc2nc(-c3cccs3)cc(C(F)(F)F)c12 | 11.2 µM (active) | 
4 | Cc1cc(C(F)(F)F)c(C#N)c(SCC(=O)Nc2nc3ccccc3s2)n1 | 16.4 µM (active) | 
5 | Cc1cc(C)cc(NC(=S)NC(=O)C2CC2)c1 |  | 1.05%
6 | CCOC(=O)CCc1ccc(NC(=O)/C=C/c2ccc([N+](=O)[O-])o2)cc1 | 20.6 µM (active) | 
7 | O=C1CC(c2cc(F)ccc2F)c2cc3c(cc2N1)CCC3 (centres undefined) | 3.14 µM (active) | 
8 | c1ccc(-c2nccc(-c3ccc4c(c3)OCO4)n2)cc1 | 5.59 µM (active) | 
9 | c1ccc(N=NC2=NN(c3ccccc3)CS2)cc1 |  | 0.0565%
10 | N#CC1=C(S)N(c2ccc(F)cc2)C2(CCCCC2)NC1=O |  | 16.2%
11 | C/C(=N\Nc1nc(C)cc(-c2ccccc2)n1)c1ccc(F)cc1 |  | -4.82%
12 | COc1ccc(NS(=O)(=O)c2cc([N+](=O)[O-])ccc2N/N=C/c2c(C)[nH]c3ccccc23)cc1 | 10.3 µM (active) | 
13 | CCCN1CCc2c(sc(NC(=S)NC(=O)c3ccccc3)c2C#N)C1 | 16.4 µM (active) | 
14 | CCN(CCCN(C)C)c1ccc(/C=C/c2ccnc3ccccc23)cc1 | 20.6 µM (active) | 
15 | Cc1ccc(S(=O)(=O)N2CCN(C(=O)CSC(=S)N3CCCC3)CC2)c(C)c1 |  | 5.96%
16 | CCS(=O)(=O)c1nn2c(N)c(/C=C3/C=CC(=O)C(OC)=C3)c(=O)nc2s1 |  | 47.2%
17 | Cc1cc(/C=C2\SC(=S)N(Cc3ccco3)C2=O)c(C)n1-c1cccnc1 | 20.6 µM (active) | 
18 | COc1cc(OC)cc(C(=O)N2CC(=O)Nc3ccccc32)c1 | 1.25 µM (active) | 
19 | O=C(C(=O)N1CCN(c2ccccc2Cl)CC1)c1c[nH]c2ccccc12 |  | -0.112% [at 36.9 µM]
20 | Cc1cccc(CSc2nc(-c3cccs3)ccc2C#N)c1 |  | -24.3%
21 | CCCCCCc1cc2cc(-c3nnc(-c4ccccc4)o3)c(=O)oc2cc1O | 3.53 µM (active) | 
22 | O=C(OCCC12CC3CC(CC(C3)C1)C2)c1ccc(NCc2cc(O)ccc2O)cc1 | 15.8 µM (active) | 

Row | Compound | Potency | activity, negative = inhibitor
23 | C(=Cc1c[nH]c2ccccc12)c1nccc2ccccc12 | 20.6 µM (active) | 
24 | COc1ccc(C2C(C#N)=C(N)Oc3cc(N)ccc32)cc1OC (centres undefined) | 12.5 µM (active) | 
25 | COc1ccccc1N=C1NC(=O)/C(=C/c2ccc(N(C)C)cc2)S1 | 6.51 µM (active) | 
26 | CN1/C(=C\C=C2/SC(=S)NC2=O)C(C)(C)c2ccccc21 | 3.96 µM (active) | 
27 | Nc1c(C(=O)Nc2ccc(S(=O)(=O)N3CCCC3)cc2)sc2nc3ccc(OC(F)(F)F)cc3cc12 | 23.1 µM (active) | 
28 | Cc1ccc(NC(=O)C2CCN(S(=O)(=O)c3ccc(Cl)c(C(F)(F)F)c3)CC2)nc1 |  | 0.17% [at 36.9 µM]
29 | CCSc1nnc(-c2sc3nnc(-c4ccccc4)c(-c4ccccc4)c3c2N)o1 | 4.11 µM (active) | 
30 | O=[N+]([O-])c1ccc(C2=NN(c3ccccc3)C(c3ccco3)C2)cc1 (centres undefined) | 1.58 µM (active) | 
31 | Cc1ccc(/C=N/NC(=O)C2COc3ccccc3O2)s1 (centres undefined) | 4.98 µM (active) | 
32 | Cc1ccc(NC(=O)/C(C#N)=C\c2ccc(-c3ccc(Cl)cc3)o2)c(C)c1 | 13 µM (active) | 
33 | CC(=O)N1CCc2c(sc(NC(=O)CSc3ccccc3)c2-c2nc3ccccc3s2)C1 | 16.4 µM (active) | 
34 | COC(=O)CCC(=O)NC(=S)Nc1sc(C)c(C)c1C(N)=O | 1.25 µM (active) | 
35 | O=C1N/C(=N\N=C\c2ccco2)SC1Cc1ccccc1[N+](=O)[O-] (centres undefined) |  | 8.96%
36 | COc1cc2c(cc1OC)CN(C(=O)/C=C/c1cccs1)CC2 | 2.8 µM (active) | 
37 | COc1cc(C(=O)Nc2ccc(C)cc2)c2ccccc2n1 | 1.77 µM (active) | 
38 | O=C(Nc1ccc([N+](=O)[O-])cc1)C(Cc1ccccc1)N1C(=O)c2cccc3cccc(c23)C1=O (centres undefined) | 15.8 µM (active) | 
39 | C[C@H]1CN([C@@H](C)CO)C(=O)Cc2cc(NC(=O)CCC(F)(F)F)ccc2O[C@H]1CN(C)S(=O)(=O)c1ccc(F)cc1 | 12.5 µM (active) | 
40 | COc1ccc(-n2nnnc2-c2cccc(OC)c2)cc1 | 1.25 µM (active) | 
41 | CC(=O)Nc1ccc(-c2ccnc3c2CC(C(=O)NCc2ccccc2)O3)cc1 (centres undefined) | 1.12 µM (active) | 
42 | Cc1cccc2cc3c(N)c(C(=O)N4CCCc5ccccc54)sc3nc12 | 20.6 µM (active) | 
43 | O=C1c2cccc3c(N4CCCCC4)ccc(c23)C(=O)N1c1ccc(O)cc1 |  | 36.7% [at 36.9 µM]
44 | COc1ccccc1OCC(=O)N/N=C/C=C/c1ccc([N+](=O)[O-])o1 | 16.4 µM (active) | 

Row | Compound | Potency | activity, negative = inhibitor
45 | C/C(CC(=O)NCc1ccc(Cl)cc1)=N\NC(=O)COc1ccc(C)cc1Br | 15.8 µM (active) | 
46 | COc1cc2c(cc1OC)C(C)N(C(=O)c1cc(Cl)nc(Cl)c1)CC2 (centres undefined) |  | -61.7% [at 36.9 µM]
47 | N#CC(C(=O)NCc1ccccc1)c1nc2ccccc2nc1N1CCCC1 (centres undefined) | 3.66 µM (active) | 
48 | COc1ccc(CN2C(=O)C(C)Nc3ncnc(N4CCc5ccccc5C4)c32)cc1 (centres undefined) | 2.8 µM (active) | 
49 | CC(=O)c1ccc2cccc3c2c1N=CN3C | 12.5 µM (active) | 
50 | O=C1/C(=C\c2ccc(O)cc2)SC(=S)N1Cc1ccccc1 |  | 27.8%
51 | CCCNC(=O)c1ccccc1NC(=O)c1ccc2c(c1)NC(=O)C(C)S2 (centres undefined) | 6.27 µM (active) | 
52 | COc1ccccc1NS(=O)(=O)c1cc([N+](=O)[O-])ccc1N/N=C/c1c[nH]c2ccccc12 | 13 µM (active) | 
53 | CCOC(=O)/C=c1/s/c(=C/c2ccc3cc(OC)ccc3c2)c(=O)n1CC(=O)NCC1CCCO1 (centres undefined) | 18.4 µM (active) | 
54 | O=C(NCc1ccco1)c1cccc2c1C(=O)c1ccc(N3CCC(Cc4ccccc4)CC3)cc1S2(=O)=O | 20.6 µM (active) | 
55 | Cc1cc(/C=C2\SC(=S)N(Cc3ccco3)C2=O)c(C)n1-c1ccccc1 | 23.1 µM (active) | 
56 | O=C(/C=C/c1ccco1)N1CCc2ccccc21 |  | -25.8%
57 | COc1ccc(NC(=O)C2Cc3c(-c4cccc(C(C)=O)c4)ccnc3O2)cc1 (centres undefined) | 3.53 µM (active) | 
58 | Cc1ccc(/C=C2/CNC/C(=C/c3ccc(C)cc3)C2=O)cc1 | 9.94 µM (active) | 
59 | COC(=O)COc1cccc2c(=O)n(CC(=O)NCc3ccccc3)ccc12 | 4.44 µM (active) | 
60 | O=C1CC(c2ccccc2)Cc2[nH]c(=O)c(-c3nc(-c4cccc(Cl)c4)cs3)cc21 (centres undefined) | 4.11 µM (active) | 
61 | CCn1c(O)c(/C=N/N=C/c2ccc(OC)cc2)c2cc(C3=NNC(=O)CC3)ccc21 | 6.51 µM (active) | 
62 | CN(C)S(=O)(=O)c1ccc(N2CCCC2)c(C(=O)N2CCN(S(=O)(=O)c3ccc(F)c(F)c3)CC2)c1 |  | 7.98% [at 36.9 µM]
63 | N#CC1=C(N)Oc2cc(N)ccc2C1c1ccc(F)cc1F (centres undefined) | 20.6 µM (active) | 
64 | Cc1ccccc1NC(=O)c1sc2nc3c(c(-c4ccco4)c2c1N)CCC3 |  | -29.3% [at 36.9 µM]
